# Source: PubChem BioAssay (NCATS)
# A number with no mark means an inactive call. Inconclusive results are not listed. Entries that show only a call come without a potency. Active and inactive are the calls of the source. Calls come from the whole dose curve; as a rule, active = well fitted curve in the direction sought with a large enough effect; inconclusive = small, poorly fitted or top-dose-only effect, or another doubt; inactive = no such curve, though single readings can be large; an effect the other way counts as inactive or inconclusive.
# Assays:
# [1] = Cell Viability - H-4-II-E (AID 543); note: nearly all actives have a fitted effect of over 35% in size
# Outline: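 Cells seeded at 1500 per well and rested 5 hr; compounds added; 40 hr incubation at 37 °C; CellTiter-Glo added, 20 min at room temperature; luminescence read. Hill-equation fits gave AC50.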
# [2] = Cell Viability - SH-SY5Y (AID 544); details: SH-SY5Y neuroblastoma cell viability; viability change, negative = cytotoxic: at 92.2 µM (top of the series); note: nearly all actives have a fitted effect of over 55% in size
# Outline: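 Cells were plated at 1500 per well and allowed 5 hr at 37 °C. Compounds were added across a concentration range and incubated 40 hr at 37 °C. CellTiter-Glo was added for 20 min at room temperature before luminescence reading.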
# [3] = Cell Viability - Renal Proximal Tubule (AID 545); note: nearly all actives have a fitted effect of over 40% in size
# Outline: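 In this qHTS format, normal rat kidney-derived proximal tubule cells in complete culture medium receive compound titrations, then sit 40 hours at 37 °C before luciferase-based ATP quantitation; potency is reported as AC50 from concentration-response curves.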
# [4] = Cell Viability - Mesenchymal (AID 546);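 note: cells exposed to compound for 40 hours before reading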
# Outline: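 CellTiter-Glo luminescence (intracellular ATP, 20 min room temperature) after 40 hr compound exposure at 37 °C of 1000 glomerulus-derived human kidney mesenchymal cells/well; AC50 values obtained by fitting qHTS concentration-response data to the Hill equation.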
# [5] = Cellular Toxicity (caspase-3) HepG2 (AID 654);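 note: cells exposed to compound for 16 hours before reading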
# Outline: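 Caspase 3/7 activation in HepG2 is measured as rising luminescence after a 16 hr treatment at 37 °C. Values are scaled between DMSO basal and 100 uM tamoxifen, and AC50 is fitted with the Hill equation.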
# [6] = Cellular Toxicity (caspase-3) Jurkat (AID 655); details: Jurkat caspase-3 activation, luminescence; caspase-3 activation: at 92.2 µM (top of the series), DMSO = 0%, tamoxifen = 100%;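 note: cells exposed to compound for 16 h at 37 °C before reading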
# Outline: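 qHTS in human Jurkat T-cell leukemia line: 16 hr compound treatment at 37 °C, caspase-3/7 activity measured by Caspase-Glo luminescence. AC50 derived from Hill equation.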
# [7] = Cellular Toxicity (caspase-3) HUV-EC-C (AID 656)
# Outline: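 Concentration-dependent caspase 3/7 induction was assessed in HUV-EC-C cells exposed for 16 hours. Data scaled between DMSO and tamoxifen (100 uM) controls.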
# [8] = Cellular Toxicity (caspase-3) SHSY5Y (AID 657);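 note: cells exposed to compound for 16 hours at 37 °C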
# Outline: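 Readout: caspase-cleaved peptide-aminoluciferin substrate driving luciferase light in SH-SY5Y neuroblastoma cells after 16 h treatment. Response normalized to DMSO and 10 uM staurosporine controls.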
# [9] = Cellular Toxicity (caspase-3) BJ (AID 658)
# Outline: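 Caspase-Glo 3/7 luminescence, read 1 hr after reagent at room temperature, in normal BJ fibroblasts exposed 16 hours at 37 °C. AC50 values from Hill-equation concentration-response, scaled between DMSO basal and 10 uM staurosporine as 100%.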
# [10] = Cellular Toxicity (caspase-3) MRC-5 (AID 659)
# Outline: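 Luminescent Caspase-Glo 3/7 read-out (1 h, room temperature) after a 16 h, 37 °C compound exposure of MRC-5 lung fibroblasts at 1500 cells/well. Concentration-response AC50 from Hill equation; 0% DMSO, 100% 10 uM staurosporine.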
SMILES,Potency [1],Potency [2],Potency [3],Potency [4],Potency [5],caspase-3 activation [6],outcome [7],outcome [8],outcome [9],outcome [10]
NC=O,inactive,inactive,inactive,inactive,inactive,2.21%,inactive,inactive,inactive,inactive
CC(CCl)OC(C)CCl (stereo not given),inactive,inactive,inactive,inactive,inactive,1.36%,inactive,inactive,inactive,inactive
CSc1ccc(C=O)cc1,inactive,inactive,inactive,inactive,inactive,1.05%,inactive,inactive,inactive,inactive
O=C(O)c1c(Cl)cccc1Cl,inactive,inactive,inactive,inactive,inactive,0.737%,inactive,inactive,inactive,inactive
CC(C=O)Cc1ccc(C(C)(C)C)cc1 (stereo not given),inactive,inactive,inactive,inactive,inactive,2.85%,inactive,inactive,inactive,inactive
Nc1cccc(N)c1,inactive,inactive,inactive,inactive,inactive,0.427%,inactive,inactive,inactive,inactive
CCCC(C)CO (stereo not given),inactive,inactive,inactive,inactive,inactive,0.921%,inactive,inactive,inactive,inactive
O=C(O)CNC(=O)c1ccc(CO)o1,inactive,inactive,inactive,inactive,inactive,-2.47%,inactive,inactive,inactive,inactive
O=C1CCC(=O)O1,inactive,inactive,inactive,inactive,inactive,1.09%,inactive,inactive,inactive,inactive
O=C(O)c1ccc(C(=O)O)cc1,inactive,inactive,inactive,inactive,inactive,1.28%,inactive,inactive,inactive,inactive
CC(C)CO,inactive,inactive,inactive,inactive,inactive,-0.38%,inactive,inactive,inactive,inactive
CC(C)(C)OC=O,inactive,inactive,inactive,inactive,inactive,-1.27%,inactive,inactive,inactive,inactive
OC1CCCC1,inactive,inactive,inactive,inactive,inactive,0.809%,inactive,inactive,inactive,inactive
CC(C)CCOC(=O)/C=C/c1ccccc1,inactive,inactive,inactive,inactive,inactive,0.824%,inactive,inactive,inactive,inactive
OCCO,inactive,inactive,inactive,inactive,inactive,1.1%,inactive,inactive,inactive,inactive
CC(=O)c1ccccn1,inactive,inactive,inactive,inactive,inactive,12.2%,inactive,inactive,inactive,inactive
O=P(O)(OCc1ccccc1)OCc1ccccc1,inactive,inactive,inactive,inactive,inactive,1.88%,inactive,inactive,inactive,inactive
O=Cc1cccc(Br)c1,inactive,inactive,inactive,inactive,inactive,2.44%,inactive,inactive,inactive,inactive

SMILES,Potency [1],Potency [2],Potency [3],Potency [4],Potency [5],caspase-3 activation [6],outcome [7],outcome [8],outcome [9],outcome [10]
CCCCCCCCC,inactive,inactive,inactive,inactive,inactive,0.991%,inactive,inactive,inactive,inactive
Cc1cc(C)cc(N)c1,inactive,inactive,inactive,inactive,inactive,0.537%,inactive,inactive,inactive,inactive
CCCCC(=O)N(C)C,inactive,inactive,inactive,inactive,inactive,-0.841%,inactive,inactive,inactive,inactive
S=C([S-])NCCNC(=S)[S-].[Zn+2],inactive,inactive,inactive,inactive,inactive,5.46%,inactive,inactive,inactive,inactive
c1ccc(Nc2ccccc2)cc1,inactive,inactive,inactive,inactive,inactive,1.36%,inactive,inactive,inactive,inactive
C/C=C(/C)C#N,inactive,inactive,inactive,inactive,inactive,1.22%,inactive,inactive,inactive,inactive
O=C(O)c1ccccc1Cl,inactive,inactive,inactive,inactive,inactive,-0.163%,inactive,inactive,inactive,inactive
CCNc1ccccc1,inactive,inactive,inactive,inactive,inactive,0.137%,inactive,inactive,inactive,inactive
CC(C)(c1cc(Br)c(OCC(Br)CBr)c(Br)c1)c1cc(Br)c(OCC(Br)CBr)c(Br)c1 (stereo not given),inactive,inactive,inactive,inactive,inactive,99.2% (active),inactive,inactive,inactive,inactive
Cc1ccc(C#N)cc1,inactive,inactive,inactive,inactive,inactive,0.554%,inactive,inactive,inactive,inactive
O=C1OC(=O)c2c(Br)c(Br)c(Br)c(Br)c21,inactive,inactive,inactive,inactive,inactive,-0.0657%,inactive,inactive,inactive,inactive
COC(=O)CS,inactive,inactive,inactive,inactive,inactive,-2.15%,inactive,inactive,inactive,inactive
Cc1cccc(C)c1,inactive,inactive,inactive,inactive,inactive,-2.27%,inactive,inactive,inactive,inactive
Cc1cccc(C)c1[N+](=O)[O-],inactive,inactive,inactive,inactive,inactive,0.339%,inactive,inactive,inactive,inactive
Cc1c(N)cccc1N,inactive,inactive,inactive,inactive,inactive,-0.535%,inactive,inactive,inactive,inactive
Cc1cscn1,inactive,inactive,inactive,inactive,inactive,2.2%,inactive,inactive,inactive,inactive
FC(F)(F)c1cccc(Cl)c1,inactive,inactive,inactive,inactive,inactive,-0.146%,inactive,inactive,inactive,inactive
